# Compounds with a hit are over-represented: about 1.1% of the library has one in this group of screens.
# SARS PLP yeast: blocks SARS-CoV papain-like protease in a yeast assay. S. cerevisiae expressing SARS-CoV PLpro, growth rescue. Potency, µM (titrated, usually from 32.9 µM), for inactives: at the top dose activity, positive = growth rescue, hits mostly activators. hit rate 0.19% among 330,000. AID 485353; calls by dose curve; note: 0% is about no effect; nearly all actives have a fitted effect of over 55% in size
# TbPYK inhibitor: inhibitors of Trypanosoma brucei pyruvate kinase | hit rate 0.12% among 410,000 | AID 624173 | Potency, µM (titrated, usually from 76.8 µM), without a hit: top-dose activity, negative = inhibition, actives largely listed as inhibitors | Q57TT1 | TbPYK enzyme, Kinase-Glo Plus ATP luminescence, 45 min; note: % is set by controls: 0 for no effect and ±100 for the full control effect; nearly all actives have a fitted effect of over 50% in size
#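 In this concentration-response screen, enzyme-free wells defined baseline while DMSO plates tracked drift. Each reaction combined TbPYK, substrate, compound and 130 uM ADP for 45 min at room temperature. Kinase-Glo Plus luminescence gave the signal.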
# Giardia FBPA inh: blocks Giardia fructose-bisphosphate aldolase activity; A8B2U2; purified Giardia FBPA; Potency, µM (doses to about 59.6 µM), for the others: at the top dose activity, negative = inhibition, actives largely listed as inhibitors; hit rate 0.71% among 290,000; note: % is set by controls: 0 for no effect and ±100 for the full control effect; nearly all actives have a fitted effect of over 55% in size
#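 40 nM FBPA preincubated 10 min at RT with compound (up to 57.5 uM final), then substrate plus GAPDH/TPI/NAD/arsenate coupling and diaphorase/resazurin added. Fluorescence read after 20 min at RT, 525/598 nm.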
# LmPK inh: LmPK (Leishmania mexicana) enzyme inhibition; Q27686; purified LmPK, Kinase-Glo ATP luminescence, 1 h; Potency, µM (titrated, usually from 57.5 µM), for inactives: top-dose activity change, negative = inhibition, hits mostly inhibitors; hit rate 0.37% among 290,000; AID 1721; note: % is set by controls: 0 for no effect and ±100 for the full control effect
# Target sequence (Q27686 whole entry, looked up): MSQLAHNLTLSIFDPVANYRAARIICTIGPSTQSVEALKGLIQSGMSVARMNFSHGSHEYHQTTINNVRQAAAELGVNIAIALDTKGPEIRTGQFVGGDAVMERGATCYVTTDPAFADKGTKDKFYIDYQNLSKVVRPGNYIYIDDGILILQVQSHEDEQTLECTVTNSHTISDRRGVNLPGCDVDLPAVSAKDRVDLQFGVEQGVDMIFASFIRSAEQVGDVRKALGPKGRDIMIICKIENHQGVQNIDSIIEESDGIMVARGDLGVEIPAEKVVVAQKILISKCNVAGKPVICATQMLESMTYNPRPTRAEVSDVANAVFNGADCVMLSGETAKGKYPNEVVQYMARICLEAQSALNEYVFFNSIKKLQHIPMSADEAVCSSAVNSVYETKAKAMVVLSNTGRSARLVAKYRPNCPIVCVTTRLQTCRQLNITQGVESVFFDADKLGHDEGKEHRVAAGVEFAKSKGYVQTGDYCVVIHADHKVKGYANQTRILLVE
#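 In 50 mM imidazole pH 7.2 with 7 mM MgCl2, LmPK (0.1 nM) turned over PEP (0.5 mM) and ADP (0.1 mM) for 1 h at room temperature. Luciferase read-out of ATP.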
# RE007 growth inh: less growth of the S. pombe RE007 Vpr strain | AID 651644 | Potency, µM (series often up to 92.2 µM), for the others: at the top dose activity change, negative = less growth, most hits filed as inhibitors | S. pombe RE007 Vpr strain, BacTiter-Glo ATP luminescence, 24 h | hit rate 0.21% among 360,000; active = well fitted falling curve with a large enough effect; inconclusive = small, poorly fitted or top-dose-only effect; inactive = no such curve, though single readings can be large or run the other way; note: % is set by controls: 0 for no effect and ±100 for the full control effect; nearly all actives have a fitted effect of over 50% in size
#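 Fission yeast strain RE007, carrying one chromosomally integrated HIV-1 vpr copy, was seeded at OD 0.01 in PMG+AL medium with 23 nL pinned compound. After 24 h at 30 °C and 99% humidity, viability was read by BacTiter-Glo luminescence.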
# Active calls of the source: *; ? = inconclusive; / = not tested or not shown; ! = not active in a repeat; [ ] = another dose, or the depositor's remark. Unless noted, calls come from the whole dose curve; as a rule, active = well fitted curve in the direction sought with a large enough effect; inconclusive = small, poorly fitted or top-dose-only effect, or another doubt; inactive = no such curve, though single readings can be large; an effect the other way counts as inactive or inconclusive. Potency is the fitted concentration of half-maximal effect.
SMILES,SARS PLP yeast,TbPYK inhibitor,Giardia FBPA inh,LmPK inh,RE007 growth inh
COc1cc(/C=N/NC(=O)Nc2ccccc2)ccc1OC(C)=O,25%,-2%,-1%,5%,-5%
CC(C)OCCCNC(=O)Cn1c(-c2cccs2)cc2cc(F)ccc21,/,-2%,/,/,/
CCCCCCC[n+]1ccc(-c2cc[n+](CCCCCCC)cc2)cc1,-29%,-5%,-9%,-3%,6.3µM*
Cc1nc(NC(=O)c2ccc(Br)o2)sc1C,-8%,-7%,-8%,16µM*,-29%
CC(C)(O)C1Cc2cc(/C=C/C(=O)O)c(O)cc2O1 (stereo unspecified),-1%,?,-27%,28µM*,?
Cc1ccc(C(=O)Nc2nc(C)c(C)s2)o1,-8%,-24%,-6%,14µM*,-29%
Cc1cc(C)c(S(=O)(=O)NCCc2sc3nc(-c4ccc(F)cc4)nn3c2C)c(C)c1,/,3%,/,/,/
O=C1CC(=O)N(CCNc2ncc(C(F)(F)F)cc2Cl)C(=O)N1,16%,-5%,12%,-1%,0%
COC(=O)c1nc(-c2ccc3c(n2)C(=O)C(N)=C(OC)C3=O)c(N)c(-c2ccc(OC)c(OC)c2O)c1C,1%,0%,10µM*,-8%,7%
N#Cc1ccc(NC(=O)COCc2cc(-c3ccc(F)cc3)on2)cc1,/,-4%,/,/,/
O=C(CN1CCN(Cc2ccccc2)CC1)Nc1nnc(C(F)(F)F)s1,1%,1%,-25%,0%,-10%
Nn1c(-c2ccco2)n[nH]c1=S,-1%,-22%,?,4%,-3%
Nc1c(C(=O)N2CCOCC2)sc2nc(N3CCOCC3)c3c(c12)CCCC3,1%,16µM*,-6%,-26%,10%
Cc1cccc2c3c(ccc12)C1=C(C(=O)C3=O)[C@@H](C)CO1,/,/,7.1µM*,/,/
C(=N\Nc1nc2ccccc2[nH]1)/c1ccccn1,15%,?,?,?,?
CS(=O)(=O)Nc1ccccc1C(=O)Nc1ccccc1C(=O)N1CCCC1,5%,-1%,0%,2%,-2%
Cc1ccc2nc(NC(=O)c3ccc(S(=O)(=O)N4CCC(C)CC4)cc3)sc2c1,/,-5%,/,/,/
Nc1ccc2c(c1)C(=O)c1ccccc1-2,/,-3%,/,/,-10%
Oc1ccc(-c2n[nH]c(=S)n2Cc2ccco2)cc1,-4%,?,-2%,11µM*,-8%
Nc1ncnc2c1ncn2[C@@H]1O[C@H](COP(=O)(O)OP(=O)(O)OP(=O)(O)O)[C@@H](O)[C@H]1O,/,-20%,/,/,3.2µM*
S=c1[nH]nc(-c2ccc3ccccc3n2)n1-c1ccccc1,17%,?,6%,28µM*,/
COC(=O)c1sc2cccc(F)c2c1S(=O)(=O)N1CCN(c2cccc(OC)c2)CC1,/,3%,/,/,/
CN(C)CCNC(=O)C1CCN(Cc2cc3ccccc3n2Cc2ccccc2)CC1,/,-4%,/,/,/
N#CC(C#N)=Cc1cc(O)c(O)c(O)c1,/,-26%,16µM*,/,/
CCOC(=O)C1CCCN(c2nc3c(S(=O)(=O)c4ccc(C)c(C)c4)nnn3c3ccc(Cl)cc23)C1 (stereo unspecified),/,1%,/,/,/
SMILES,SARS PLP yeast,TbPYK inhibitor,Giardia FBPA inh,LmPK inh,RE007 growth inh
OCC1(CCc2ccccc2)CCN(Cc2ccccc2Cl)CC1,0%,-7%,1%,0%,-16%
N/C(=N\OC(=O)c1cccc(Cl)c1)c1ccccn1,-95%,-20%,-1%,14µM*,-28%
C=CC(C1=CC(=O)C(OC)=CC1=O)c1ccc(OC)cc1 (stereo unspecified),/,/,20µM*,/,/
Cc1ccc(C(=O)Cc2ccccc2)c(O)c1,/,3%,/,/,-14%
Cn1cc(Cl)c(-c2n[nH]c(=S)n2C2CCCCC2)n1,-4%,7.1µM*,-5%,20µM*,22%
CCCCCc1cc(O)c2c(c1)OC(C)(C)c1ccc(C)cc1-2,/,9%,/,/,/
COc1ccc(N=Cc2c(O)c3ccccc3oc2=O)cc1,-19%,-16%,-5%,16µM*,-9%
O=C1CC(c2nc(-c3ccccc3)no2)CN1c1ccc2c(c1)OCCO2 (stereo unspecified),/,-5%,/,/,/
CN1CCN(Cc2c(O)ccc3cc(Br)ccc23)CC1,-5%,-6%,-17%,1%,?
O=C1C=CC(=O)N1CCNc1ncc(C(F)(F)F)cc1Cl,-5%,?,-17%,2%,2.5µM*
COc1ccccc1C1Nc2cccc3cccc(c23)N1,-12%,-9%,?,0%,7.1µM*
O=C1C=CC(=O)N1c1ccc(-c2nc3ccccc3o2)cc1,/,11µM*,/,/,6.3µM*
CCN(CC)c1ccc(/C=N/NC(=O)c2ccco2)c(O)c1,-7%,1%,14%,-15%,?
CCOC(=O)Nc1ccc(NCc2ccc(F)cc2)nc1N,/,32µM*!,-29%,/,-12%
Cc1ccc(O)c(NC2=C(Cl)C(=O)N(Cc3ccccc3)C2=O)c1,-2%,35µM*,-25%,-9%,4%
O=C(c1cc(-c2ccc(F)cc2)nc2ccccc12)N1CCC1,-5%,0%,/,/,2%
CCc1ccccc1N1CC23C=CC(O2)C(C(=O)OCC(C)C)C3C1=O (stereo unspecified),3%,-2%,0%,9%,4%
O=C(Sc1ccc(Cl)cc1)c1ccccn1,/,-7%,/,/,22µM*
O=C(N/N=C/c1cccc(OC2CSC2)c1)c1ccccc1O,-3%,-1%,-1%,1%,-6%
CC(C)(C)C(=O)NCC12C=CC(O1)C1C(=O)N(c3ccccc3)C(=O)C12 (stereo unspecified),-111%,?,-1%,11%,8.9µM*
Cc1cccc(-n2c(CNC(=O)c3ccc(S(=O)(=O)N4CCCCC4)cc3)n[nH]c2=S)c1,-4%,7.9µM*,8%,10%,5%
CCc1ccccc1NC(=O)c1ccc2c(SCC(=O)O)c3c(nc2c1)CCC3,/,0%,/,/,/
C=CC(C1=CC(=O)C(OC)=C(OC)C1=O)c1ccccc1 (stereo unspecified),/,/,18µM*,/,/
COc1ccc(Br)cc1CNC(=O)CCSCc1ccc(Cl)cc1,/,-9%,/,/,/
CCN1C(=O)[C@H]2[C@H]3[C@H](O)[C@H](O)C/C(=N/NC(=O)OCc4ccccc4)[C@@H]3CC[C@@H]2C1=O,/,/,1%[12.9 µM],/,/
SMILES,SARS PLP yeast,TbPYK inhibitor,Giardia FBPA inh,LmPK inh,RE007 growth inh
Cc1cccc(NCCC(=O)c2ccc([N+](=O)[O-])cc2)c1C,-7%,6%,-6%,5%,35µM*
O=C1/C(=C/c2ccncc2)CCc2ccccc21,-19%,?,0%,13µM*,?
CC1=C(n2nnc([N+](=O)[O-])n2)C(c2cccnc2)C(C#N)=C(N)O1 (stereo unspecified),27%,1%,5µM*,-1%,4%
Cc1ccc(/C=C/c2nc3ccccc3[nH]2)o1,-17%,?,?,16µM*,-30%
CS(=O)(=O)Nc1ccc(-c2n[nH]c(=S)n2-c2ccccc2)cc1,6%,0%,11%,10µM*,0%
COc1ccc2[nH]cc(CCNc3ncnc4ccc(-c5ccoc5)cc34)c2c1,/,/,-2%,/,/
CC(C)CN1CCCC2(CCN(C(=O)c3csnn3)CC2)C1,/,4%,-2%,/,/
Cc1ccc(C(c2sc3nc(-c4ccco4)nn3c2O)N2CCOCC2)cc1 (stereo unspecified),/,-8%,/,/,/
CCC(C(=O)NCc1ccccc1OC)n1nc(C)n2c(cc3sccc32)c1=O (stereo unspecified),/,-3%,/,/,/
CCSC1(SCC)N=C(N)C2(C#N)C(c3ccc(OC)c(OC)c3OC)C12C#N (stereo unspecified),0%,-11%,-22%,4%,5.6µM*
Cc1[nH]c(=S)c(C#N)c2c1CCCC2,5%,3.5µM*,11%,5%,69%
